Source: PubChem
Pf growth 96h: inhibits malaria parasite growth, 96 h. AID 504834. P. falciparum luciferase reporter growth, 96 h. actives 6.9% (n = 320,000). Potency, µM (highest dose often 28.7 µM), actives largely listed as inhibitors
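Two parasite generations (96 h, 37 C, 5% CO2) of compound exposure in infected erythrocytes (0.05% parasitemia, 2% hematocrit). Luciferase-reporter P. falciparum; decreased luminescence indicates inhibited growth, aimed at apicoplast-acting delayed death.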
Pf growth 48h: inhibits P. falciparum growth in the first generation, 48 h | actives 5.9% (n = 310,000) | AID 504832 | Potency, µM (doses to about 28.7 µM), hits mostly inhibitors | P. falciparum luciferase growth in erythrocytes, 48 h
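In quantitative HTS format, infected erythrocytes bearing luciferase-reporter parasites were treated for a single generation at 37 C. Luminescence after adding detection reagent served as the growth measure.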
HCV inhibitor: inhibitors of hepatitis C virus infection. Huh7.5.1 HCVcc-Cre infection, luciferase reporter, 44 h. Potency, µM (highest dose often 41.8 µM), hits mostly inhibitors. actives 3.4% (n = 340,000)
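Infectious HCV cell culture screen: compound-treated cells (1,000/well, pre-plated 4 h) are infected with HCVcc-Cre at roughly 0.5 moi and grown 44 h. Infection is quantified by luciferase signal after 15 min substrate incubation at room temperature.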
HCMV antiviral: inhibitors of human cytomegalovirus. HFF cells, HCMV-luciferase reporter, 72 h; hits give low values. activity change, negative = inhibition, % at 57.5 µM. actives 4.5% (n = 410,000). AID 1259415; in the data active = activity change below about -60%; inconclusive = no clear call, values can overlap the other calls; inactive = above about -39%
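Cell-based, HFFs, 1000 cells/well, 16 h 37C; cpds in DMSO + HCMV-luc, MOI 1 PFU/cell; 72 h 37C; OneGlo luminescence after 5 min RT; norm. to buffer vs Salinomycin 10uM.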
Each line names hits and unclear results; the compound was inactive in the other large screens. An excerpt weighted towards active compounds, which were near 13% of everything screened. Unless noted, calls come from the whole dose curve; as a rule, active = well fitted inhibition curve with a large enough effect; inconclusive = small, poorly fitted or top-dose-only effect, or another doubt; inactive = no such curve, though single readings can be large or run the other way.

Clc1ccc(C2[C@H]3CN(CC4CCCCC4)[C@H](c4ccccc4)C34CC2(c2ccccc2)C4)cn1 (stereo partly specified)	Pf growth 96h inconclusive, Pf growth 48h inconclusive
CN1CCN(C(c2ccc(Cl)cc2)c2cc(Cl)c3cccnc3c2O)CC1 (stereo unspecified)	Pf growth 96h inconclusive, Pf growth 48h inconclusive, HCV inhibitor inconclusive
CCC(=O)Nc1ccc(C(=O)CSc2nnc(-c3ccccc3F)n2C2CC2)cc1	Pf growth 96h 2.94µM, Pf growth 48h 2.62µM
CN1CCN(c2ccc(NC(=O)c3ccc([N+](=O)[O-])o3)cc2Cl)CC1	Pf growth 48h inconclusive, HCV inhibitor 22µM, HCMV antiviral -101
Cc1ccc2c(c1)c1c(c(=O)n(-c3ccccc3)c(=O)n1CC(=O)NCCC1=CCCCC1)n2C	none (no result: Pf growth 96h, Pf growth 48h, HCV inhibitor)
CCc1nc(N2CCC(C)CC2)c2oc3ccccc3c2n1	Pf growth 48h inconclusive
Cc1csc2ncnc(N3CCN(C(=O)Nc4ccc(OC(F)(F)F)cc4)CC3)c12	Pf growth 96h inconclusive, Pf growth 48h inconclusive, HCV inhibitor 7.9µM, HCMV antiviral -64
COc1ccc(-n2ccnc(NCc3ccc(Cl)cc3)c2=O)cc1	none (no result: Pf growth 96h, Pf growth 48h, HCV inhibitor)
COc1ccccc1C1C2=C(CCCC2=O)N(CC(=O)O)C2=C1C(=O)CCC2	Pf growth 96h inconclusive
CCCCC[C@@H](C)N1C[C@@H](COCc2ccccc2)Oc2cc(N3CC[C@H](N(C)C)C3)ccc2S1(=O)=O	HCMV antiviral -63 (no result: Pf growth 96h, Pf growth 48h, HCV inhibitor)
O=C(Nc1c(Cl)cccc1Cl)Oc1cccc2cccnc12	HCMV antiviral -98 (no result: Pf growth 96h, Pf growth 48h, HCV inhibitor)
COc1ccc(C(C#N)N2CCC(c3ccccc3)=N2)cc1 (stereo unspecified)	HCMV antiviral -72.8
CCn1cc2nc(SCC(=O)Nc3ccc(F)cc3F)n(Cc3ccccc3)c(=O)c2n1	Pf growth 96h 13µM, Pf growth 48h inconclusive
Oc1ccccc1/C=N/Nc1ncc(Br)cn1	Pf growth 48h 2.08µM, HCV inhibitor inconclusive, HCMV antiviral -98.1
CCOc1ccccc1NC1(c2ccccc2)C(=O)c2ccccc2C1=O	none (no result: Pf growth 96h, Pf growth 48h, HCV inhibitor)
NC(=O)c1ccc[n+](Cc2ccc(-c3ccccc3)cc2)c1	Pf growth 96h 7.4µM (no result: Pf growth 48h)
CC(C)NC(=O)c1nnc2n1CCN(Cc1ccc(Cl)c(F)c1)C2	none (no result: Pf growth 96h, Pf growth 48h, HCV inhibitor)
CC(=O)c1ccc(Nc2cc(C)nc3nc(Cc4ccc(Cl)cc4)nn23)cc1	none (no result: Pf growth 96h, Pf growth 48h, HCV inhibitor)
COc1cc(OC)c(C2C=C(c3ccc(C)cc3)Nc3c(C(=O)Nc4ccccc4)cnn32)cc1OC (stereo unspecified)	none (no result: Pf growth 96h, Pf growth 48h, HCV inhibitor)
COc1ccc(S(=O)(=O)O/N=C2\CCSc3ccc(C)cc32)cc1	Pf growth 96h inconclusive, Pf growth 48h 2.94µM
CCc1ccccc1NC(=O)Cn1cc(C(=O)c2ccc(Cl)cc2)c(=O)c2ccc(C)nc21	none (no result: Pf growth 96h, Pf growth 48h, HCV inhibitor)
Cc1ccc(-c2c(C(=O)N/N=C/c3ccoc3)nnn2-c2nonc2N)cc1	Pf growth 96h 3.29µM, Pf growth 48h 9.28µM, HCV inhibitor inconclusive
Nc1ncnc(Nc2ccccn2)c1[N+](=O)[O-]	HCV inhibitor inconclusive
Cc1nc2ccccn2c1-c1csc(Nc2cccc(O)c2)n1	HCV inhibitor 0.89µM, HCMV antiviral inconclusive
COc1ccc(CN=C2NN=C(c3ccc(Cl)cc3)CS2)cc1	Pf growth 96h inconclusive
COc1cc(C)c(Br)cc1S(=O)(=O)NCc1cccs1	HCMV antiviral inconclusive
O=C(c1ccc2c(c1)N(Cc1ccc(Cl)cc1)C(=O)c1ccccc1S2(=O)=O)N1CCOCC1	none (no result: Pf growth 96h, Pf growth 48h, HCV inhibitor)
Cc1ccc(CCNC(=O)c2c(C)oc3ncnc(N4CCOCC4)c23)cc1	none (no result: Pf growth 96h, Pf growth 48h, HCV inhibitor)
COc1ccc(NC(=O)c2cc([N+](=O)[O-])ccc2N2CCCCC2)cc1OC	HCV inhibitor 25µM (no result: Pf growth 96h, Pf growth 48h)
C[C@H](CO)N1C[C@H](C)[C@@H](CN(C)CC2CC2)Oc2c(NC(=O)Cc3ccccc3)cccc2C1=O	HCV inhibitor 3.16µM, HCMV antiviral inconclusive (no result: Pf growth 96h, Pf growth 48h)
C=C(C)C(=O)OC1(C(F)(F)F)Oc2cc(C)ccc2NC1=O (stereo unspecified)	Pf growth 48h inconclusive, HCMV antiviral -95
COc1ccccc1NC(=O)N(C)C[C@H]1OCc2cn(nn2)CCCC(=O)N([C@H](C)CO)C[C@@H]1C	none (no result: Pf growth 96h, Pf growth 48h, HCV inhibitor)
COc1ccc(NC(=O)c2nc[nH]c2C(=O)N[C@@H](C)C(=O)OC(C)(C)C)cc1	Pf growth 96h inconclusive, Pf growth 48h inconclusive
